# Assay results: PubChem BioAssay (NCATS)
# Results filed as inconclusive are left out. A call without a number means that no potency is given here. Values without a mark were called inactive. The source made the active and inactive calls. Calls follow the shape of the dose curve; as a rule, active = well fitted curve in the direction sought with a large enough effect; inconclusive = small, poorly fitted or top-dose-only effect, or another doubt; inactive = no such curve, though single readings can be large; an effect the other way counts as inactive or inconclusive.
# Columns and labels:
# [1] = molecular target: Aldehyde dehydrogenase, mitochondrial (Homo sapiens) (UniProt P05091); experiment: qHTS for Inhibitors of the Aldehyde Dehydrogenase Family (ALDH2) Primary screen (AID 2061308); also: nearly all actives have a fitted effect of over 55% in size
# [2] = molecular target: Retinaldehyde dehydrogenase 3 (Homo sapiens) (UniProt P47895); experiment: qHTS for Inhibitors of the Aldehyde Dehydrogenase Family (ALDH1A3) Primary screen (AID 2061315)
Compound,Potency [1],Potency [2],"activity change, negative = inhibition [1]","activity change, negative = inhibition [2]"
Cn1cc(P(=S)(c2ccccc2)c2ccccc2)c2ccccc21,inactive,inactive,–,–
N#Cc1ccc(NC(=O)Nc2nnc(-c3ccncc3)s2)cc1Br,inactive,inactive,–,–
CC[C@@H](C)[C@H]1C(=O)O[C@H](C(C)C)C(=O)N(C)[C@@H](C(C)C)C(=O)O[C@H](C(C)C)C(=O)N(C)[C@@H](C(C)C)C(=O)O[C@H](C(C)C)C(=O)N1C,inactive,inactive,–,–
C[C@@H]1O[C@@H](O[C@H]2CC[C@@]3(C)C(CC[C@@H]4C3CC[C@]3(C)[C@@H](C5=CC(=O)OC5)CC[C@]43O)C2)[C@H](O[C@@H]2O[C@H](CO)[C@@H](O)[C@H](O)[C@H]2O)[C@H](O)[C@H]1O (stereo partly drawn),inactive,inactive,–,–
Cc1cc(-c2nnc3n2CCCCC3)c(C)n1-c1ccc(Cl)cc1,inactive,inactive,–,–
COC(=O)N1CCN(C(=O)Cc2ccc(Cl)c(Cl)c2)[C@@H](CN2CCCC2)C1,inactive,inactive,–,–
CC[C@H]1C2CC3[C@@H]4N(C)c5ccccc5[C@]45C[C@@H]([C@H]2[C@H]5O)N3[C@@H]1O,inactive,inactive,–,–
CCOc1ccc(CCNC(=O)c2ccc(C(=O)c3ccccc3)cc2)cc1OCC,inactive,inactive,–,–
CC(=O)OC1CC(O)C2(C)C(CC(OC(C)=O)C3(C)C2CCC2(C)C(c4ccoc4)C(=O)C4OC423)C1(C)C (stereo not drawn),inactive,inactive,–,–
Cc1cc(-c2nnc3n2CCCCC3)c(C)n1-c1cccnc1,inactive,inactive,–,–
CCc1nn2c(=O)cc(N3CCN(C)CC3)nc2s1,inactive,inactive,–,–
C[C@H]1O[C@@H](O[C@H]2C[C@@H](O)[C@]3(CO)C4C(CC[C@]3(O)C2)[C@@]2(O)CC[C@H](C3=CC(=O)OC3)[C@@]2(C)C[C@H]4O)[C@@H](O)[C@@H](O)[C@H]1O (stereo partly drawn),inactive,inactive,–,–
C/C=C(/C)C(=O)O[C@H]1[C@@H]2[C@H](C)C(=O)O[C@@H]2C[C@@H](C)[C@@H]2C=CC(=O)[C@]21C,inactive,inactive,–,–
CCCc1ccc(NC(=O)c2ccc3c(c2)NC(=O)CS3)cc1,inactive,inactive,–,–
CC(=O)OC[C@]12C[C@H](OC(=O)CC(C)C)C(C)=C[C@H]1O[C@@H]1[C@H](O)[C@@H](O)[C@@]2(C)[C@]12CO2,inactive,inactive,–,–
COc1cccc(CNc2ccc(S(=O)(=O)Nc3nccs3)cc2)c1OC,inactive,inactive,–,–
Cc1cccc(NC(=O)N[C@H]2CN(C)c3ccccc3C(c3ccccc3)=N2)c1,inactive,inactive,–,–
N#Cc1ccc(NC(=O)Nc2nnc(-c3ccncc3)s2)cc1C(F)(F)F,inactive,inactive,–,–
CN1Cc2c(ccc3c2OCO3)[C@@H]2[C@H]1c1cc3c(cc1C[C@@H]2O)OCO3,inactive,inactive,–,–
CC1=C(C(=O)Nc2nncs2)C(c2nn(C)cc2Cl)N=C(Nc2nc3ccccc3o2)N1 (stereo not drawn),inactive,inactive,–,–
CO[C@H]1[C@@H](O)[C@@H](C)O[C@@H](O[C@@H]2C=C3C(OC(C)=O)CC4(O)C(CC[C@]5(C)[C@@H](C6=CC(=O)OC6)CC[C@]45O)[C@@]3(C)CC2)[C@@H]1O (stereo partly drawn),inactive,inactive,–,–
COc1ccc(CCNCc2ccc(OC)c3ccccc23)cc1,inactive,inactive,–,–

Compound,Potency [1],Potency [2],"activity change, negative = inhibition [1]","activity change, negative = inhibition [2]"
CO[C@@H]1C[C@H](O[C@H]2CC[C@@]3(C)C(CCC4C3CC[C@]3(C)[C@@H](C5=CC(=O)OC5)[C@@H](OC(C)=O)CC43O)C2)O[C@H](C)[C@@H]1O[C@H]1O[C@H](CO[C@@H]2O[C@H](CO)[C@@H](O)[C@H](O)[C@H]2O)[C@@H](O)[C@H](O)[C@H]1O (stereo partly drawn),inactive,inactive,–,–
C[C@]12CC[C@H](O)C[C@H]1CC[C@@H]1[C@@H]2[C@H](O)C[C@]2(C)[C@@H](c3ccc(=O)oc3)CC[C@]12O,inactive,inactive,–,–
CCc1nn2c(=O)c(F)c(N3CCNCC3)nc2s1,inactive,inactive,–,–
C#C[C@]1(O)CC[C@H]2[C@@H]3CC[C@H]4Cc5nc6nc7ccccc7n6cc5C[C@]4(C)[C@H]3CC[C@@]21C,inactive,inactive,–,–
S=P(c1ccccc1)(c1ccccc1)c1cnc2ccccn12,inactive,inactive,–,–
Nc1ncnc2c1ncn2[C@@H]1O[C@@H]2COP(O)(=S)O[C@H]2[C@H]1O (stereo partly drawn),–,–,4.01% [at 11.2 µM],2.78% [at 11.2 µM]
C[C@]12CC[C@@H](O[C@@H]3O[C@H](CO)[C@@H](O)[C@H](O)[C@H]3O)C[C@@]1(O)CCC1C2CC[C@]2(C)[C@@H](C3=CC(=O)OC3)CC[C@]12O (stereo partly drawn),inactive,inactive,–,–
C=C1C[C@]2(O)[C@@]3(C)CCC(=O)C(C)(C)C3=C(O)C(=O)[C@@]2(C)[C@@H]2C(=O)O[C@@](C)(C(=O)OC)C(=O)[C@@]12C,inactive,inactive,–,–
CCCCCOc1cc2c(cc1-c1cc(/C=C/C(=O)O)ccc1O)C(C)(C)CCC2(C)C,inactive,inactive,–,–
COc1cccc(CNc2ccc(S(=O)(=O)Nc3cccc(-c4ccccc4)c3)cc2)c1O,inactive,inactive,–,–
COC1CC(O[C@H]2CC[C@]3(C=O)C4CC[C@]5(C)[C@@H](C6=CC(=O)OC6)CC[C@]5(O)[C@@H]4CC[C@]3(O)C2)OC(C)C1O[C@@H]1O[C@H](CO)[C@@H](O)[C@H](O)[C@H]1O (stereo partly drawn),inactive,inactive,–,–
C=C(C)C(=O)O[C@H]1[C@@H]2[C@H](C)C(=O)O[C@@H]2C[C@@H](C)[C@@H]2C=CC(=O)[C@]21C,inactive,inactive,–,–
COc1cccc(CNc2ccc(S(=O)(=O)Nc3ccc4ccccc4c3)cc2)c1O,inactive,inactive,–,–
O=C(Nc1nnc(-c2cccs2)o1)c1ccc(Cl)cc1,inactive,inactive,–,–
Oc1cccc2cc(N3CCNCC3)cnc12,inactive,inactive,–,–
C[C@H]1CC[C@@H]2[C@@H](C)[C@H]3[C@H](C[C@H]4[C@@H]5CC=C6CC(O[C@@H]7O[C@H](CO)[C@@H](O)[C@H](O[C@@H]8O[C@H](CO)[C@@H](O)[C@H](O)[C@H]8O)[C@@H]7O[C@@H]7O[C@@H](C)[C@H](O)[C@@H](O)[C@H]7O)CC[C@]6(C)[C@H]5CC[C@]34C)N2C1 (stereo partly drawn),inactive,inactive,–,–
CCOc1ccc(CCNC(=O)c2cc3cnccc3n2Cc2cccc(C)c2)cc1OCC,inactive,inactive,–,–
C[C@H]1O[C@@H](O[C@H]2CC[C@]3(C=O)C4CC[C@]5(C)[C@@H](C6=CC(=O)OC6)CC[C@]5(O)[C@@H]4CC[C@]3(O)C2)C[C@@H](O)[C@@H]1O (stereo partly drawn),inactive,inactive,–,–
Cc1cccc(-n2cnc3cc(C(=O)N4CCCC(C)C4)ccc32)c1 (stereo not drawn),inactive,inactive,–,–
O=S(=O)(Nc1ccccc1)c1ccc(NCc2ccc(Br)cc2O)cc1,inactive,inactive,–,–
COC(=O)C12C(=O)C(C)(O)C(=O)C1(C)C(C)=CC1C3(C=O)CCC(OC(C)=O)C(C)(C)C3CCC12C (stereo not drawn),inactive,inactive,–,–
Cc1c(P(=S)(c2ccccc2)c2ccccc2)[n+]2ccccc2n1C,inactive,inactive,–,–

Compound,Potency [1],Potency [2],"activity change, negative = inhibition [1]","activity change, negative = inhibition [2]"
CC1=C(C(=O)Nc2nccs2)C(c2ccccc2Br)N=C(Nc2nc3ccccc3o2)N1 (stereo not drawn),inactive,inactive,–,–
O=S(=O)(Nc1cccc2ccncc12)c1ccc(NCc2cccc(Cl)c2O)cc1,inactive,inactive,–,–
Cn1cc(Cl)c(C2N=C(Nc3nc4ccccc4o3)NC3=C2C(=O)CCC3)n1 (stereo not drawn),inactive,inactive,–,–
OC(CNc1ccccc1)Cn1c2ccc(Br)cc2c2cc(Br)ccc21 (stereo not drawn),inactive,inactive,–,–
CC(=O)O[C@H]1C[C@@H](C)O[C@H]2O[C@@H]3CC4CC[C@@H]5C(CC[C@]6(C)[C@@H](C7=CC(=O)OC7)CC[C@]56O)[C@@]4(C=O)C[C@H]3O[C@]21O (stereo partly drawn),inactive,inactive,–,–
CC(=O)O[C@H]1C[C@]2(O)[C@@H]3CC[C@@H]4C[C@@H](O)CC[C@]4(C)[C@H]3CC[C@]2(C)[C@H]1c1ccc(=O)oc1,inactive,inactive,–,–
Oc1ccc2c3c1O[C@H]1c4[nH]c5c(N=C=S)cccc5c4C[C@@]4(O)[C@@H](C2)N(CC2CC2)CC[C@]314,inactive,inactive,–,–
COC(=O)C12C(=O)C(C)(O)C(=O)C1(C)C(C)=CC1C34CCC(OC3=O)C(C)(C)C4CCC12C (stereo not drawn),inactive,inactive,–,–
C=C1[C@@H](O)[C@]2(O)OC[C@]34C2[C@]2(C)C(C[C@H]3OC(=O)[C@H](O)[C@@]14O)C(C)=CC(=O)[C@H]2O (stereo partly drawn),inactive,inactive,–,–
COc1ccc(C23CCC(=O)C=C2N(C)CC3)cc1OC (stereo not drawn),inactive,inactive,–,–
CCOc1ccc(CCNC(=O)c2cc3ccccc3n2Cc2ccccn2)cc1OCC,inactive,inactive,–,–
O=C(N[C@@H]1N=C(c2ccccc2F)c2cccc3c2N(CC3)C1=O)c1cc2ccccc2[nH]1,inactive,inactive,–,–
Cc1ccc2nc(NC3=NC(c4[nH]ncc4Cl)C4=C(CCCC4=O)N3)oc2c1 (stereo not drawn),inactive,inactive,–,–
CC(=O)OC[C@H](N)C(=O)c1ccccc1,inactive,inactive,–,–
CCOc1ccc(CCNC(=O)c2cc3sccc3n2Cc2ccc(F)cc2F)cc1OCC,inactive,inactive,–,–
CCOc1ccc(CCNC(=O)c2cc3cccnc3n2Cc2cccc(C)c2)cc1OCC,inactive,inactive,–,–
COC1CC(O[C@H]2CC[C@@]3(C)C(CCC4C3CC[C@]3(C)C(C5=CC(=O)OC5)CCC43O)C2)OC(C)C1OC1OC(COC2OC(CO)C(O)C(O)C2O)C(O)C(O)C1O (stereo partly drawn),inactive,inactive,–,–
CCOc1ccc(CCNC(=O)c2ccc(Oc3ccccc3)cc2)cc1OCC,inactive,inactive,–,–
Cc1cc(-c2nnc3n2CCCCC3)c(C)n1-c1ccc(C(C)(C)C)cc1,inactive,inactive,–,–
C/C=C(\C)C(=O)O[C@@H]1[C@@H](C)[C@]2(O)C3C=C(C)C(=O)[C@@]3(O)CC(CO)=C[C@H]2C2C(C)(C)[C@@]21OC(=O)C(C)CC (stereo partly drawn),inactive,inactive,–,–
